Results taken from PubChem BioAssay (EPA / NIEHS).
Values joined by “and” are separate entries in the source; they are usually repeats but may differ in a detail not shown here. Equal values may be shown once. Some structures have more than one record in an assay (separate samples or runs), and their calls can disagree. Active and inactive are the calls of the source. The calls were made as follows: active = hit-call score of the fitted dose curve at least 0.9, where 1 is the maximum; inactive = score below 0.9.

Tests used:
[1] = read-out: Vascular cell adhesion molecule 1 (VCAM1), VCAM1 (gene 7412); test: BSK_4H_VCAM1: BioMAP Diversity Plus: 4H Assay for Vascular cell adhesion molecule 1 (VCAM1) Biomarker Activity (AID 2283033); settings: primary human endothelial cells (HUVEC); actives raise or lower the signal
Method in brief: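 Endpoint derived from bidirectional fitting against DMSO controls of VCAM-1 ELISA signal in umbilical vein endothelial cells sampled at 24 h following treatment.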

[2] = read-out: Interferon-gamma inducible Protein 10 (IP10), CXCL10 (gene 3627); test: BSK_BE3C_IP10: BioMAP Diversity Plus: BE3C Assay for Interferon-gamma inducible Protein 10 (IP10) Biomarker Activity (AID 2283034); settings: primary human bronchial epithelial cells; actives raise or lower the signal
Method in brief: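 Using primary human bronchial epithelial cultures, the assay captures IP-10 by ELISA one day (24 h) after exposure. Parallel SRB staining of total protein flags overt cytotoxicity. Fits run bidirectionally relative to DMSO.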

[3] = read-out: Monokine induced gamma interferon (MIG), CXCL9 (gene 4283); test: BSK_BE3C_MIG: BioMAP Diversity Plus: BE3C Assay for Monokine induced gamma interferon (MIG) Biomarker Activity (AID 2283035); settings: primary human bronchial epithelial cells; actives raise or lower the signal
Method in brief: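 ELISA read-out of MIG in human lung bronchial epithelial primary cultures, 24 h post-dosing. Bidirectional curve fit vs DMSO baseline.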

[4] = read-out: Transforming growth factor beta 1 (TGFb1), TGFB1 (gene 7040); test: BSK_BE3C_TGFb1: BioMAP Diversity Plus: BE3C Assay for Transforming growth factor beta 1 (TGFb1) Biomarker Activity (AID 2283036); settings: primary human bronchial epithelial cells; actives raise or lower the signal
Method in brief: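 In this human primary bronchial epithelial system, an ELISA quantified TGF-b1 one day after dosing. Endpoint changes in either direction were fitted relative to DMSO.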

[5] = read-out: Plasminogen activator inhibitor-1 (PAI1), SERPINE1 (gene 5054); test: BSK_BE3C_PAI1: BioMAP Diversity Plus: BE3C Assay for Plasminogen activator inhibitor-1 (PAI1) Biomarker Activity (AID 2283037); settings: primary human bronchial epithelial cells; actives raise or lower the signal
Method in brief: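 PAI-1 biomarker levels in treated human bronchial epithelial cells are determined by ELISA at 24 h. Both increases and decreases relative to DMSO are fitted.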

[6] = read-out: urokinase plasminogen activator (uPA), PLAU (gene 5328); test: BSK_BE3C_uPA: BioMAP Diversity Plus: BE3C Assay for urokinase plasminogen activator (uPA) Biomarker Activity (AID 2283038); settings: primary human bronchial epithelial cells; actives raise or lower the signal
Method in brief: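 ELISA read-out of uPA in human lung primary bronchial epithelial cultures, 24 h post-dosing. Gain or loss of signal fitted bidirectionally relative to DMSO baseline; cytotoxicity checked in parallel cultures via SRB total protein stain.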

[7] = read-out: Urokinase-type plasminogen activator receptor (uPAR), PLAUR (gene 5329); test: BSK_BE3C_uPAR: BioMAP Diversity Plus: BE3C Assay for Urokinase-type plasminogen activator receptor (uPAR) Biomarker Activity (AID 2283039); settings: primary human bronchial epithelial cells; actives raise or lower the signal
Method in brief: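 A uPAR ELISA serves as the readout, taken 24 h after treating primary human bronchial epithelial cells. Responses in either direction are fitted against DMSO, which defines baseline activity.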

[8] = read-out: Interleukin-6 (IL6), IL6 (gene 3569); test: BSK_CASM3C_IL6: BioMAP Diversity Plus: CASM3C Assay for Interleukin-6 (IL6) Biomarker Activity for (AID 2283040); settings: primary human coronary artery smooth muscle cells; actives raise or lower the signal
[9] = read-out: Tissue plasminogen activator (tPA), PLAT (gene 5327); test: BSK_BE3C_tPA: BioMAP Diversity Plus: BE3C Assay for Tissue plasminogen activator (tPA) Biomarker Activity (AID 2283041); settings: primary human bronchial epithelial cells; actives raise or lower the signal
Method in brief: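 Bidirectional curve fitting relative to DMSO defined activity, with tPA detected by ELISA in chemically treated human bronchial epithelial primary cells at 24 hours.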

[10] = read-out: Interleukin-8 (IL8), CXCL8 (gene 3576); test: BSK_CASM3C_IL8: BioMAP Diversity Plus: CASM3C Assay for Interleukin-8 (IL8) Biomarker Activity (AID 2283042); settings: primary human coronary artery smooth muscle cells; actives raise or lower the signal;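 also: IL-8 protein level quantified by ELISA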

Measured: AC50

CCOC(=O)CN[C@@H](C(=O)N1CC[C@H]1C(=O)NCc1ccc(/C(N)=N/O)cc1)C1CCCCC1
inactive: [1] | [2] | [3] | [4] | [5] | [6] | [7] | [8] | [9] | [10]

CN(Cc1cnc2nc(N)nc(N)c2n1)c1ccc(C(=O)N[C@@H](CCC(=O)O)C(=O)O)cc1
active: [5] 2.71 µM
inactive: [1] | [2] | [3] | [4] | [5] | [6] | [7] | [8] | [9] | [10]

CCCCC(CC)C(=O)OCCOCCOCCOCCOC(=O)C(CC)CCCC (centres undefined)
active: [8] 11.3 µM
inactive: [1] | [2] | [3] | [4] | [5] | [6] | [7] | [9] | [10]

NC(=NCCCCCCN=C(N)/N=C(\N)Nc1ccc(Cl)cc1)/N=C(\N)Nc1ccc(Cl)cc1
inactive: [4]
active: [1] 5.68 µM | [2] 4.26 µM | [3] 11.9 µM | [5] 1.46 µM | [6] 3.31 µM | [7] 3.1 µM | [8] 7.19 µM | [9] 1.37 µM | [10] 9.32 µM

CCC(C)c1ccccc1O (centres undefined)
inactive: [1] | [2] | [3] | [4] | [5] | [6] | [7] | [8] | [9] | [10]

Cc1cccc2c1ccc1ccccc12
inactive: [1] | [2] | [3] | [4] | [5] | [6] | [7] | [8] | [9] | [10]

CC[N+](CC)(CC)Cc1ccccc1
active: [8] 0.0875 µM
inactive: [1] | [2] | [3] | [4] | [5] | [6] | [7] | [9] | [10]

CC(C)(C)c1ccc(O)c(O)c1
inactive: [2] | [3] | [4] | [5] | [6] | [7] | [8] | [9]
active: [1] 17.1 µM

CCCCCc1ccc(O)cc1
active: [1] 24.9 µM | [2] 16.6 µM | [3] 32.8 µM | [4] 20 µM | [5] 20 µM | [6] 27.2 µM | [7] 30.5 µM | [8] 20 µM | [9] 11.6 µM | [10] 20 µM

Cc1[nH]nc2c1N=C(c1ccccc1Cl)c1cc([N+](=O)[O-])ccc1N2
active: [1] 2.56 µM | [2] 12.2 µM | [3] 19.3 µM | [4] 21.6 µM | [5] 1.62 µM | [9] 20 µM
inactive: [6] | [7] | [8] | [10]

N=C(N)c1ccc(OCCCCCOc2ccc(C(=N)N)cc2)cc1
active: [2] 24.1 µM | [5] 10.3 µM | [6] 17.5 µM | [8] 20.7 µM | [10] 24.1 µM
inactive: [1] | [3] | [4] | [7] | [9]

O=C(CCCN1CCC(O)(c2ccc(Cl)cc2)CC1)c1ccc(F)cc1
active: [1] 20 µM
inactive: [2] | [3] | [4] | [5] | [6] | [7] | [8] | [9] | [10]

CS(=O)(=O)c1ccc([C@@H](CC2CCCC2)C(=O)Nc2cnccn2)cc1Cl
active: [2] 31 µM | [5] 29.2 µM
inactive: [1] | [3] | [4] | [6] | [7] | [8] | [9] | [10]

OCC(F)(F)C(F)(F)C(F)(F)C(F)(F)C(F)(F)C(F)(F)C(F)(F)C(F)(F)C(F)(F)C(F)(F)C(F)(F)F
active: [2] 0.218 µM
inactive: [1] | [2] | [3] | [5] | [6] | [7] | [8] | [9] | [10]

CCCCCCCCCCCCCCC
inactive: [1] | [2] | [3] | [4] | [5] | [6] | [7] | [8] | [9] | [10]

O=P(O)(O)CCC(F)(F)C(F)(F)C(F)(F)C(F)(F)C(F)(F)C(F)(F)F
active: [2] 3.21 µM
inactive: [1] | [2] | [3] | [5] | [6] | [7] | [8] | [9] | [10]

Oc1cc2ccccc2cc1O
inactive: [1] | [2] | [3] | [4] | [5] | [6] | [7] | [8] | [9] | [10]

Cc1ccc(N=Nc2c(O)ccc3ccccc23)c(C)c1
inactive: [3] | [4] | [8] | [9] | [10]
active: [1] 9.98 µM | [2] 3.88 µM | [5] 10 µM | [6] 10 µM | [7] 4.02 µM

COc1cc(OC)nc(NC(=O)NS(=O)(=O)Nc2ccccc2C(=O)N(C)C)n1
inactive: [1] | [2] | [3] | [4] | [5] | [6] | [7] | [8] | [9]
active: [10] 0.0224 µM

CN(C)CCOC(c1ccccc1)c1ccccc1
active: [1] 2.03 µM
inactive: [2] | [3] | [4] | [5] | [6] | [7] | [8] | [9] | [10]

O=C1NS(=O)(=O)c2ccccc21
inactive: [1] | [2] | [3] | [4] | [5] | [6] | [7] | [8] | [9] | [10]

COCN(COC)c1nc(N(COC)COC)nc(N(COC)COC)n1
inactive: [1] | [2] | [3] | [4] | [5] | [6] | [7] | [8] | [9] | [10]

OCCN1CN(CCO)CN(CCO)C1
inactive: [2] | [3] | [4] | [5] | [6] | [7] | [8] | [9] | [10]
active: [1] 29.8 µM

CN(C)c1ccc(C(=C2C=CC(=[N+](C)C)C=C2)c2ccccc2)cc1
active: [1] 0.016 µM | [2] 0.202 µM | [3] 0.561 µM | [6] 0.958 µM | [7] 0.186 µM | [8] 0.103 µM | [10] 1.98 µM
inactive: [4] | [5] | [9]

O=C1c2ccc(O)c(O)c2C(=O)c2c(O)ccc(O)c21
inactive: [1] | [2] | [3] | [4] | [5] | [6] | [7] | [8] | [9] | [10]

CCCCC=O
inactive: [1] | [2] | [3] | [4] | [5] | [6] | [7] | [8] | [9] | [10]

C=COC(=O)C(C)(C)CCCCCC
inactive: [3] | [4] | [7] | [10]
active: [1] 30.2 µM | [2] 33.5 µM | [5] 29.4 µM | [6] 20 µM | [8] 32 µM | [9] 20 µM

C=CC(C)(CCC=C(C)C)OC(C)=O (centres undefined)
active: [1] 30.5 µM | [2] 26.6 µM | [7] 27.1 µM | [9] 26.3 µM
inactive: [3] | [4] | [5] | [6] | [8] | [10]

OCC(CO)(CBr)CBr
inactive: [1] | [2] | [3] | [4] | [5] | [6] | [7] | [8] | [9] | [10]

O=C(NCc1ncc(C(F)(F)F)cc1Cl)c1c(Cl)cccc1Cl
inactive: [1] | [2] | [3] | [4] | [5] | [6] | [7] | [8] | [9] | [10]

O=C(O)CCC(F)(F)C(F)(F)C(F)(F)C(F)(F)C(F)(F)F
inactive: [1] | [2] | [3] | [5] | [6] | [7] | [8] | [9] | [10]

CC1=NN(c2ccccc2)C(=O)C1
inactive: [1] | [2] | [3] | [4] | [5] | [6] | [7] | [8] | [9] | [10]

CCCCCCCCCCCC
inactive: [6] | [7] | [8] | [9] | [10]
active: [1] 33.4 µM and 32.1 µM | [2] 7.03 µM and 6.14 µM | [3] 9 µM and 9.5 µM | [5] 9.17 µM and 6.53 µM

O=C1OC2(c3ccccc31)c1cc(I)c(O)c(I)c1Oc1c2cc(I)c(O)c1I
active: [2] 13.6 µM | [3] 19.9 µM | [4] 3.9 µM | [5] 4.07 µM | [6] 8.35 µM | [7] 6.1 µM | [8] 0.9 µM | [9] 5.58 µM
inactive: [10]

C=CC(=C)CC/C=C(\C)CCC=C(C)C
inactive: [1] | [2] | [3] | [4] | [5] | [6] | [7] | [8] | [9] | [10]

Clc1ccc(Nc2nnc(Cc3ccncc3)c3ccccc23)cc1
inactive: [1] | [3] | [4] | [7] | [8] | [9] | [10]
active: [5] 3.84 µM | [6] 5.6 µM

C=CC(=O)OCCC(F)(F)C(F)(F)C(F)(F)C(F)(F)C(F)(F)C(F)(F)C(F)(F)C(F)(F)F
inactive: [1] | [2] | [3] | [5] | [6] | [7] | [8] | [9] | [10]

COC1=CC(=O)C[C@@H](C)[C@]12Oc1c(Cl)c(OC)cc(OC)c1C2=O
inactive: [1] | [2] | [3] | [4] | [5] | [6] | [7] | [8] | [10]
